Compounds with a hit are over-represented: about 6% of the library has one in this group of screens.
PLK1 PBD inh: PLK1 (human) polo-box domain binding inhibition; AID 720504; Plk1 PBD binding of FITC phosphopeptide, fluorescence polarization; Potency, µM, for the others: max response, negative = inhibition, hits mostly inhibitors; 360,000 tested, 2.8% active; P53350; note: series mostly up to about 57 µM; nearly all actives have a fitted effect of over 65% in size
VDR inhibitor: vitamin D3 receptor (human) inhibition; VDR-SRC2-3 peptide fluorescence polarization, 2 h; Potency, µM, for the others: max response, negative = inhibition, usual class: inhibitors; 400,000 tested, 0.93% active
Target sequence (P11473 whole entry, looked up): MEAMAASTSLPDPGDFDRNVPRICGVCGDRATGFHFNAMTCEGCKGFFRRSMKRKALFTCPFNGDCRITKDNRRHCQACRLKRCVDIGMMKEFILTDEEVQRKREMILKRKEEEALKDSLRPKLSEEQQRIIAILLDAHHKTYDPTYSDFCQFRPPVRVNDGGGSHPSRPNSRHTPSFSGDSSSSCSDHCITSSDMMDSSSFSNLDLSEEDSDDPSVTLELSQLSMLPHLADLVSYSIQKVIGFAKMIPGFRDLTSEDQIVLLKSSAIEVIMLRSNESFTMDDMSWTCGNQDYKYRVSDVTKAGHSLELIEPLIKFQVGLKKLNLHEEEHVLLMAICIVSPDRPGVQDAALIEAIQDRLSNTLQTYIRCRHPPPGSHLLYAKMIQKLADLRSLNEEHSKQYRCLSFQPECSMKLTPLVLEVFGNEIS
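Fluorescence polarization assay measuring small-molecule disruption of VDR binding to the coregulator peptide SRC2-3. Compounds were pin-transferred (23 nl) into the reagent mix and incubated 2 h at room temperature before reading.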
Tau ThT inhib: blocks human tau fibril formation measured by thioflavin T. Potency, µM (series often up to 57.4 µM), for inactives: at the top dose activity, negative = inhibition, actives largely listed as inhibitors. recombinant tau K18 P301L, heparin-induced fibrillization, ThT fluorescence. 270,000 tested, 2.1% active; note: nearly all actives have a fitted effect of over 55% in size
Target sequence (P10636 561-689 P618L limits assumed): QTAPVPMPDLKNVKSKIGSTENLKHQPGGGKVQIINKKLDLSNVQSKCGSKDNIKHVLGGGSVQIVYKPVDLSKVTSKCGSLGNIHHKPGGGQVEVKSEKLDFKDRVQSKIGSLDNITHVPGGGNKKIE
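Heparin-induced fibrillization of the P301L-mutant K18 repeat-domain fragment of human tau was followed by ThT binding in quantitative high-throughput format.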
Tau fluor counter: counter-screen for tau fibril formation inhibitors. tau K18 P301L Alexa594 fluorescence, heparin fibrillization. Potency, µM (series often up to 57.7 µM), for inactives: at the highest dose activity change, negative = decrease. 280,000 tested, 0.93% active. AID 1463; note: nearly all actives have a fitted effect of over 55% in size
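Human tau K18 P301L (15 uM unlabeled, 0.24 uM Alexa 594-labeled) in 100 mM sodium acetate pH 7 with 20 uM heparin, 6 hr at 37 C. ThT 30 uM added, 1 hr ambient; Alexa 594 FP and total fluorescence read at 555/632 nm.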
Sfp PPTase inh: inhibitors of Bacillus subtilis Sfp phosphopantetheinyl transferase | Q9F4F7 | Biochemical Sfp PPTase activity, qHTS | Potency, µM, for the others: largest response in the series, negative = inhibition, actives largely listed as inhibitors | 310,000 tested, 3.5% active | AID 1490;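 note: the enzyme is Sfp with the accession as filed and its product quenches rhodamine fluorescence; 0% = enzyme reaction without inhibitor and -100% = no enzyme wells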
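Compounds were incubated with enzyme (final 15 nM) for 15 min at room temperature before substrate addition started the reaction. Fluorescence at 525 nm excitation, 598 nm emission was recorded immediately and after 30 minutes.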
Tau fibril FP: blocks human tau fibril formation measured by polarization; P10636; K18 P301L tau heparin fibrillization, Alexa594 FP, 6 h; Potency, µM (doses to about 57.7 µM), for inactives: at the top dose activity, negative = inhibition, usual class: inhibitors; 280,000 tested, 0.39% active; note: nearly all actives have a fitted effect of over 55% in size
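K18 P301L tau (15 uM unlabeled/0.24 uM Alexa 594-labeled, final) + compound + heparin 20 uM final; 100 mM NaOAc pH 7; 6 hr 37 C; ThT 30 uM final added, 1 hr RT; FP ex 555/em 632 nm.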
TbPYK inh: confirmation of Trypanosoma brucei pyruvate kinase inhibitors; shares compounds with PLK1 PBD inh; recombinant TbPYK, Kinase-Glo ATP luminescence; 890 tested, 67% active; Potency, µM (doses to about 76.9 µM), inactives show at the top dose activity change, negative = inhibition, most hits filed as inhibitors; note: nearly all actives have a fitted effect of over 70% in size
TbPYK orthogonal: orthogonal confirmation of Trypanosoma brucei pyruvate kinase inhibitors. 890 tested, 62% active. Potency, µM (doses to about 76.9 µM), for inactives: at the highest dose activity change, negative = inhibition, actives largely listed as inhibitors. shares compounds with PLK1 PBD inh. recombinant TbPYK, ADP-Glo luminescence, 60 min; note: nearly all actives have a fitted effect of over 75% in size
* = called active by the depositor; ? = inconclusive; . = no result given; [ ] = another dose, or the depositor's remark. Calls come from the whole dose curve; as a rule, active = well fitted curve in the direction sought with a large enough effect; inconclusive = small, poorly fitted or top-dose-only effect, or another doubt; inactive = no such curve, though single readings can be large; an effect the other way counts as inactive or inconclusive. Unless noted, % is set by controls: 0 for no effect and ±100 for the full control effect; potency is the fitted concentration of half-maximal effect.

SMILES	PLK1 PBD inh	VDR inhibitor	Tau ThT inhib	Tau fluor counter	Sfp PPTase inh	Tau fibril FP	TbPYK inh	TbPYK orthogonal
C[N+]12CCC(CC1)C(=C(c1ccccc1)c1ccccc1)C2	-16%	-1%	7%	1%	-10%	2%	25µM*	40µM*
CCN1CCN(c2ccc([N+](=O)[O-])cc2C=C2C(=O)NC(=O)NC2=O)CC1	11µM*	?	?	-4%	45µM*	-12%	20µM*	?
O=c1c2ccccc2[se]n1-c1ccccc1	3µM*	7.1µM*	?	?	0.79µM*	?	8.9µM*	6.3µM*
CC12CCC3C4CCC(=O)C(O)=C4CCC3C1CCC2OC(=O)CCC1CCCC1 (stereo not drawn)	.	0%	.	.	17%	.	.	.
CCOC(=O)C12C(=O)OCC1C2c1ccccc1 (stereo not drawn)	0%	.	.	.	.	.	.	.
CC1=Nc2ccccc2/C1=C/c1c(O)[nH]c(=O)[nH]c1=O	?	6%	.	.	0%	.	.	.
C[C@]12CCC(=O)C=C1CCc1ccc(O)cc12	.	5%	-3%	-5%	0%	3%	.	.
NC1CCc2cc(O)c(O)cc2C1 (stereo not drawn)	1%	-7%	?	?	40µM*	?	-95%	28µM*
Cc1ccc(/C=C2\C(=O)NC(=S)N(c3cccc(F)c3)C2=O)o1	2.7µM*	-9%	.	.	18µM*	.	16µM*	25µM*
C[C@]12CC[C@H]3[C@@H](CC[C@@]45O[C@@H]4C(=O)C(C#N)C[C@]35C)[C@@H]1CC[C@@H]2O (stereo partly drawn)	.	?	.	.	26%	.	.	.
O=C1CC=C2C3CC4N(CCC45c4cc(O)c(O)cc4N1C25)CC3=CCBr (stereo not drawn)	5.3µM*	10%	.	.	.	.	7.9µM*	13µM*
O=C1NC(=O)C(=Cc2cccc(OCCOc3ccccc3)c2)C(=O)N1	2.7µM*	?	.	.	45µM*	.	?	?
CC[C@H](C)[C@H](NC(=O)[C@@H](N)Cc1ccc(O)cc1)C(=O)NCC(=O)N[C@@H](CO)C(=O)N[C@@H](CCCN=C(N)N)C(N)=O	.	9%	.	.	-3%	.	.	.
Cc1ccccc1Cn1cccc(C(=O)Nc2cc(Cl)ccc2C#N)c1=O	.	-10%	5%	-26%	.	?	.	.
Oc1cc2c(cc1O)[C@H]1c3ccccc3CNC1CC2 (stereo partly drawn)	.	.	?	?	.	-16%	.	.
O=C1NC(=O)C(=Cc2ccc(N3CCOCC3)cc2)C(=O)N1	9.5µM*	26%	?	0%	-8%	-10%	25µM*	?
CCOP(=O)(C1=C(O)C(=O)C(C(C)(C)C)=CC1=O)c1ccccc1 (stereo not drawn)	?	?	22µM*	-22%	40µM*	?	?	?
O=C(O)[C@H]1[C@H]2CN[C@H](C(=O)O)[C@H]21	.	18%	1%	-2%	?	-1%	.	.
C=CCn1c(O)c(C(C)=Nc2ccc(NC(C)=O)cc2)c(=O)[nH]c1=O	-8%	-4%	-7%	-3%	3%	2%	.	.
COc1ccc(OC)c(N2C(=O)CC(=O)NC2=O)c1	-22%	1%	.	.	3%	.	.	.
CCN1C(=O)/C(=C/c2ccc3c(c2)CCN3CCCCl)C(=O)NC1=S	1.5µM*	-5%	18µM*	-11%	45µM*	?	?	?
COc1ccc(/C=C2\C(=O)NC(=S)N(C)C2=O)cc1C	1.2µM*	45µM*	?	-11%	18µM*	-9%	?	?
Cc1cc(N2CCCCC2)ccc1C=C1C(=O)N(C)C(=S)N(C)C1=O	3.4µM*	?	?	-21%	-92%	-11%	20µM*	?
CCN(CC)c1ccc(C=C2C(=O)NC(=S)NC2=O)cc1	2.7µM*	?	?	?	3.2µM*	-7%	16µM*	14µM*
Oc1c(Br)cc(-c2ccccc2)cc1Br	?	-5%	.	.	.	.	.	.
SMILES	PLK1 PBD inh	VDR inhibitor	Tau ThT inhib	Tau fluor counter	Sfp PPTase inh	Tau fibril FP	TbPYK inh	TbPYK orthogonal
CN(C)c1ccc(/C=C/C=C2/C(=O)NC(=O)N(c3ccccc3)C2=O)cc1	?	36%	4µM*	?	45µM*	?	25µM*	7%
CC(=O)Nc1ccc(C=C2C(=O)NC(=O)NC2=O)cc1	-29%	?	.	.	.	.	16µM*	18µM*
Cc1ccsc1/C=C1\C(=O)NC(=S)N(C)C1=O	3µM*	?	.	.	20µM*	.	11µM*	18µM*
CCCCCCCCc1ccc(O)cc1	-10%	-7%	.	.	.	.	.	.
CCOc1ccc(-c2nc3cc(NC(=O)COc4cccc(C)c4)ccc3o2)cc1	.	-5%	?	-2%	.	2%	.	.
COC(=O)[C@H]1[C@H](c2ccccc2)C(=O)[C@@]2(O)c3ccccc3O[C@@]12c1ccccc1	.	.	-10%[11.5 µM]	-20%[11.6 µM]	11%	-15%[11.6 µM]	.	.
CSc1ncc(/C=C2/C(=O)NC(=O)N(C)C2=O)cn1	11µM*	?	?	-23%	-95%	?	?	?
COc1cc(C=C2C(=O)NC(=O)NC2=O)cc(OC)c1OC	11µM*	?	?	-8%	32µM*	-14%	14µM*	28µM*
Cc1ccc2c(c1)=NC(=O)/C(=C/c1c(O)[nH]c(=O)[nH]c1=O)C=2	15µM*	79µM*	-11%	3%	35µM*	1%	25µM*	22µM*
O=c1[nH]c(=S)n(Cc2ccco2)c(O)c1C=NCc1cccs1	-26%	1%	-8%	-22%	-1%	-7%	?	-29%
C=C1C(=O)OC2CC(C)C3C=CC(=O)C3(C)C(O)C12 (stereo not drawn)	-13%	?	.	.	.	.	.	.
O=C1NC(=S)N(C2CC2)C(=O)/C1=C/c1ccc2c(c1)CCN2CCCCl	1.5µM*	-17%	?	-18%	20µM*	?	6.3µM*	?
CCN(CC)CCCN=Cc1c(O)n(CCc2ccc(OC)c(OC)c2)c(=O)[nH]c1=O	-1%	9%	-2%	3%	8%	5%	.	.
CCOC(=O)C1CCN(Cc2c(F)cccc2Cl)CC1	-8%	-8%	5%	8%	?	1%	.	.
CCOC(=O)C1CCN(/C=C2/C(=O)NC(=O)N(Cc3ccco3)C2=O)CC1	?	-5%	?	-12%	?	?	.	.
O=C(O)CCn1cc(C=C2C(=O)NC(=O)NC2=O)c(-c2cc3ccccc3oc2=O)n1	15µM*	-9%	?	-10%	40µM*	-8%	11µM*	32µM*
